A short description of assay [1]: NCI Yeast Anticancer Drug Screen. Data for the rad50 strain (AID 155).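 Also: 0% = growth of vehicle-only cultures of the same strain.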 Particulars: S. cerevisiae rad50 strain growth inhibition, active compounds read high. Summed up: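 A DNA repair-deficient yeast mutant serves as the test organism; compound-induced growth inhibition is calculated against vehicle-treated cells.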
The nature of assay [2]: NCI Yeast Anticancer Drug Screen. Data for the sgs1 mgt1 strain (AID 161).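 Also: 0% = growth of cultures given vehicle only.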 Particulars: S. cerevisiae sgs1 mgt1 strain, active compounds read high. Summed up:
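Test agents were incubated with a DNA-repair-mutant yeast strain. Growth was then read and compared against vehicle-treated controls.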

Assay [3] can be described thus: NCI Yeast Anticancer Drug Screen. Data for the cln2 rad14 strain (AID 165).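 Also: 0% = growth equal to vehicle treated cultures.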 The conditions noted are these: S. cerevisiae cln2 rad14 strain, active compounds read high. A digest of the protocol:
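Compounds are applied to the cln2 rad14 yeast strain, and growth is then compared with that of vehicle-treated cultures to give inhibition.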

A short description of assay [4]: NCI Yeast Anticancer Drug Screen. Data for the bub3 strain (AID 167). Particulars: S. cerevisiae bub3 mutant strain, active compounds read high. A digest of the protocol:
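Inhibition values come from growth of compound-treated mutant yeast normalised to vehicle-treated controls.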

A short description of assay [5]: NCI Yeast Anticancer Drug Screen. Data for the mlh1 rad18 strain (AID 175). Particulars: S. cerevisiae mlh1 rad18 strain growth inhibition, active compounds read high. Summed up: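 Read-out is yeast growth inhibition, calculated against vehicle-only controls. The compound was applied to a strain engineered with DNA damage repair alterations.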
Assay [6] in a line: NCI Yeast Anticancer Drug Screen. Data for the mec2-1 strain (AID 157). The conditions noted are these: S. cerevisiae mec2-1 strain, active compounds read high. Summed up:
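Strain: mec2-1 (DNA repair/cell cycle alteration). Compound exposure, then growth measured; inhibition expressed relative to vehicle.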

Where [7] appears, read: at 5.0 µM (retest, dose inferred, filed as 0.5).
[8] abbreviates: at 50.0 µM (retest, dose inferred, filed as 5.0).

About 79,000 compounds went through this panel and 15% of them were active in at least one assay; those are over-represented in the sample as a whole. A number with no mark means an inactive call. The source made the active and inactive calls. Rule as the data show it: active = growth inhibition above about 70%; inactive = the rest.

Consider `S=C(N/N=C(/c1ccccc1)c1ccccn1)Nc1ccccc1`, for which the growth inhibition in assay [1] (setting [7]) was 2%; in assay [1] (setting [8]), 90% (active); in assay [1] (at 50.0 µM), 84.3% (active); in assay [2] (setting [7]), 20%; in assay [2] (setting [8]), 95% (active); in assay [2] (at 50.0 µM), 85.3% (active). Moreover, the growth inhibition is -9% in assay [3] (setting [7]); 94% (active) in assay [3] (setting [8]); 60.4% in assay [3] (at 50.0 µM); 2% in assay [4] (setting [7]); 93% (active) in assay [4] (setting [8]); 76.2% (active) in assay [4] (at 50.0 µM). In addition, the growth inhibition in assay [5] (setting [7]) was 13%; in assay [5] (setting [8]) it was 94% (active); in assay [5] (at 50.0 µM) it was 90% (active).
On to `COc1cccc(OC)c1C(=O)/C=C/c1ccccc1`, for which the growth inhibition in assay [1] (setting [7]) is -3%; in assay [1] (setting [8]), 62%; in assay [1] (at 50.0 µM) it was 66.7%; in assay [2] (setting [7]) it was 1%; in assay [2] (setting [8]), 62%; in assay [2] (at 50.0 µM), 69.9%. The growth inhibition was -7% in assay [3] (setting [7]); 47% in assay [3] (setting [8]); 55.4% in assay [3] (at 50.0 µM); -5% in assay [4] (setting [7]); 70% (active) in assay [4] (setting [8]); 50.9% in assay [4] (at 50.0 µM). For the same compound, the growth inhibition in assay [5] (setting [7]) was 1%; in assay [5] (setting [8]), 71% (active); in assay [5] (at 50.0 µM), 79.1% (active).
Turning to `CCOC(CCl)Oc1c(C(C)C)cc(C(C)C)c(Cl)c1C` (stereo not given), the growth inhibition in assay [6] (setting [7]) is -1%; in assay [6] (setting [8]), 57%; in assay [6] (at 50.0 µM) it was 96.7% (active); in assay [2] (setting [7]), 1%; in assay [2] (setting [8]), 49%; in assay [2] (at 50.0 µM) it was 97.7% (active). Moreover, the growth inhibition in assay [3] (setting [7]) was 4%; in assay [3] (setting [8]), 26%; in assay [3] (at 50.0 µM), 96.7% (active); in assay [4] (setting [7]), -3%; in assay [4] (setting [8]), 19%; in assay [4] (at 50.0 µM) it was 97.3% (active). The growth inhibition in assay [5] (setting [7]) is -1%; in assay [5] (setting [8]) it was 27%; in assay [5] (at 50.0 µM) it was 95% (active).
Take `CC1=C/C(=C\C=C2/N(C)c3c(C)cccc3C2(C)C)C(=O)c2ncccc21`: the growth inhibition in assay [1] (setting [7]) was 28%; in assay [1] (setting [8]) it was 98% (active); in assay [1] (at 50.0 µM), 94.2% (active); in assay [2] (setting [7]), 19%; in assay [2] (setting [8]), 98% (active); in assay [2] (at 50.0 µM), 70.8% (active). Moreover, the growth inhibition in assay [3] (setting [7]) was 9%; in assay [3] (setting [8]), 98% (active); in assay [3] (at 50.0 µM) it was 24.6%; in assay [4] (setting [7]), 49%; in assay [4] (setting [8]), 98% (active); in assay [4] (at 50.0 µM) it was 64.6%. The results for the growth inhibition in assay [5] (setting [7]), in assay [5] (setting [8]) and in assay [5] (at 50.0 µM) were 45%, 98% (active) and 63.2%, respectively.
On to `Cc1ccc(Cc2n[nH]c(=O)[nH]2)cc1`, for which the growth inhibition in assay [6] (setting [7]) was 18%; in assay [6] (setting [8]), 14%; in assay [6] (at 50.0 µM), -45.1%; in assay [2] (setting [7]) it was 30%; in assay [2] (setting [8]), 33%; in assay [2] (at 50.0 µM), -35.7%. The growth inhibition in assay [3] (setting [7]) is 17%; in assay [3] (setting [8]), 30%; in assay [3] (at 50.0 µM) it was -2.5%; in assay [4] (setting [7]) it was 26%; in assay [4] (setting [8]), 22%; in assay [4] (at 50.0 µM), -26.3%. Moreover, the growth inhibition in assay [5] (setting [7]) is 45%; in assay [5] (setting [8]), 52%; in assay [5] (at 50.0 µM) it was -31.6%.
In the case of `CC(=O)Oc1ccc(-c2ccc(Br)cc2)cc1`, the growth inhibition was -3% in assay [6] (setting [7]); 91% (active) in assay [6] (setting [8]); 97.9% (active) in assay [6] (at 50.0 µM); -2% in assay [2] (setting [7]); 89% (active) in assay [2] (setting [8]); 96.4% (active) in assay [2] (at 50.0 µM). Also, the growth inhibition in assay [3] (setting [7]) was -11%; in assay [3] (setting [8]), 93% (active); in assay [3] (at 50.0 µM) it was 97.8% (active); in assay [4] (setting [7]), 20%; in assay [4] (setting [8]), 94% (active); in assay [4] (at 50.0 µM) it was 97.6% (active). Also, the values for the growth inhibition in assay [5] (setting [7]), in assay [5] (setting [8]) and in assay [5] (at 50.0 µM) were -7%, 94% (active) and 98% (active), respectively.
As for `COc1cccc2c1C(=O)c1c(O)c3c(c(O)c1C2=O)C[C@@](O)(/C(C)=N/NS(C)(=O)=O)C[C@@H]3OC1CC(N)C(O)C(C)O1` (stereo not given in full), the growth inhibition is 42% in assay [1] (setting [7]); 94% (active) in assay [1] (setting [8]); 95.2% (active) in assay [1] (at 50.0 µM); 18% in assay [6] (setting [7]); 80% (active) in assay [6] (setting [8]); 81.3% (active) in assay [6] (at 50.0 µM). Also, the growth inhibition in assay [3] (setting [7]) is 15%; in assay [3] (setting [8]), 52%; in assay [3] (at 50.0 µM), 70% (active); in assay [4] (setting [7]) it was 12%; in assay [4] (setting [8]), 91% (active); in assay [4] (at 50.0 µM), 90.5% (active). The growth inhibition in assay [5] (setting [7]) is 14%; in assay [5] (setting [8]) it was 89% (active); in assay [5] (at 50.0 µM) it was 91.6% (active).
In the case of `CN(NC(=O)/C(=C/c1ccc2c(c1)OCO2)NC(=O)c1ccccc1)c1ccnc2cc(Cl)ccc12`, the growth inhibition is -15% in assay [6] (setting [7]); -2% in assay [6] (setting [8]); 46% in assay [6] (at 50.0 µM); -9% in assay [2] (setting [7]); -15% in assay [2] (setting [8]); 78% (active) in assay [2] (at 50.0 µM). The growth inhibition was 22% in assay [3] (setting [7]); 11% in assay [3] (setting [8]); 55.6% in assay [3] (at 50.0 µM); 8% in assay [4] (setting [7]); 33% in assay [4] (setting [8]); 72.2% (active) in assay [4] (at 50.0 µM). For the same compound, the growth inhibition is 10% in assay [5] (setting [7]), 11% in assay [5] (setting [8]) and 87.7% (active) in assay [5] (at 50.0 µM).
Regarding `COc1cc(/C=C2\CCc3ccccc3C2=O)ccc1O`, the growth inhibition in assay [1] (setting [7]) is -18%; in assay [1] (setting [8]) it was 99% (active); in assay [1] (at 50.0 µM), 89.2% (active); in assay [2] (setting [7]), -28%; in assay [2] (setting [8]), 99% (active); in assay [2] (at 50.0 µM) it was 88% (active). Also, the growth inhibition in assay [3] (setting [7]) is 5%; in assay [3] (setting [8]) it was 99% (active); in assay [3] (at 50.0 µM) it was 90.8% (active); in assay [4] (setting [7]) it was 24%; in assay [4] (setting [8]), 99% (active); in assay [4] (at 50.0 µM), 91.5% (active). For the same compound, the figures for the growth inhibition in assay [5] (setting [7]), in assay [5] (setting [8]) and in assay [5] (at 50.0 µM) were -20%, 99% (active) and 84.3% (active), respectively.
